What all share (assay): DAPPL (digital affinity profiling via proximity ligation, sequencing); 10 mM Tris-HCl pH 7.5, 50 mM NaCl, 1 mM DTT, 4% glycerol, room temperature, 30 min; GST-TFs on glutathione beads, 16-mer random dsDNA library, 0.1% formaldehyde crosslink after washing; high values mean tight binding
For one assay, the target named is T1, FLI1 (Homo sapiens, UniProt Q01543 1-452).
T1 sequence: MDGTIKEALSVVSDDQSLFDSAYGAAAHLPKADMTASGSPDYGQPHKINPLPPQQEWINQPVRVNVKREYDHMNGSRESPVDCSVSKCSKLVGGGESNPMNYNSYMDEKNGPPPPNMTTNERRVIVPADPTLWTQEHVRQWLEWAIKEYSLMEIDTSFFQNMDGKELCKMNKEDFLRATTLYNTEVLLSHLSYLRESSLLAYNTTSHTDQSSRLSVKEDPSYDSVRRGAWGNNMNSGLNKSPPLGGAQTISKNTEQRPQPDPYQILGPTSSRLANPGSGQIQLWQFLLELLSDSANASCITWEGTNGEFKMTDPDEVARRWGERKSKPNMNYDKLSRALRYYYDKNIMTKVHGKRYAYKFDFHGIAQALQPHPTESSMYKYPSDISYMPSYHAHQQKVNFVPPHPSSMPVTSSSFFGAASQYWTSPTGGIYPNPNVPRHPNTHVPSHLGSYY
Particulars: protein: recombinant; tags: N-terminal GST; dsDNA, one strand shown. A digest of the protocol:
(§1)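 Binding signal is defined as a hexamer's read frequency for one factor over its frequency for the tag-only sample. To obtain reads, GST-fused human transcription factors were expressed in yeast, captured on glutathione beads, barcoded with DNA and pooled with that sample. Pools met 200 nmole of a 16-mer random double-stranded DNA library in Tris/NaCl/DTT/glycerol buffer for 30 min at room temperature before washing, 0.1% formaldehyde crosslinking, proximity ligation (BsaI/T4 ligase, 1 h, 37 °C), PCR and Illumina NextSeq500 sequencing.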

The next assay has as its target T2, ELK1 (Homo sapiens, UniProt P19419 1-428).
T2 sequence: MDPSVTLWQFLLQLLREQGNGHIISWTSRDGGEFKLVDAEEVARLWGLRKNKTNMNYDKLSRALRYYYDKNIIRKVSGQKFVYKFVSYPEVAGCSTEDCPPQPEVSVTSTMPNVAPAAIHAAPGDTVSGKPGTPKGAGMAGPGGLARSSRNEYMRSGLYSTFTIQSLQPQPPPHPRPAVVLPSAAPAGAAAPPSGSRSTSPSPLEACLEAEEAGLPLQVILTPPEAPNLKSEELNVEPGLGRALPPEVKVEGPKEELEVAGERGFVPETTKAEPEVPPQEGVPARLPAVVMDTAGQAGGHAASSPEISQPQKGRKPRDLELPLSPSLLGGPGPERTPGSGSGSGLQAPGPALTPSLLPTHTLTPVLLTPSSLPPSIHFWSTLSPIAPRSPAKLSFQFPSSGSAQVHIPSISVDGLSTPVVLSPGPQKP
To be noted: protein: recombinant; tags: N-terminal GST; dsDNA, one strand shown. A digest of the protocol: as §1

In a further assay the target is T3, GABPA (Homo sapiens, UniProt Q06546 1-454).
T3 sequence: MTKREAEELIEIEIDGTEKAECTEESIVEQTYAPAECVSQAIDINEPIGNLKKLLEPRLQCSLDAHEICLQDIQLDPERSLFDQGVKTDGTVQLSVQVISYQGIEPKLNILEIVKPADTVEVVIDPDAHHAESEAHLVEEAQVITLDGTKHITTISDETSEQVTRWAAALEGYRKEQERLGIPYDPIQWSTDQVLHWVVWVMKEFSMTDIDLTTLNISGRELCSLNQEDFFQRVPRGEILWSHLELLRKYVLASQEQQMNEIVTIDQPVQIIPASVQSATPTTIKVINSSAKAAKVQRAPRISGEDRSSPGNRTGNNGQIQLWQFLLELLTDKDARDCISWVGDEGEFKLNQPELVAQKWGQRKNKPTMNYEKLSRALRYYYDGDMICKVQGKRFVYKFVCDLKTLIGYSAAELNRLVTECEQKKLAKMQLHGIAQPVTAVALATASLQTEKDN
To be noted: protein: recombinant; tags: N-terminal GST; dsDNA, one strand shown. A digest of the protocol: as §1

For the next assay, the target named is T4, ERG (Homo sapiens, UniProt P11308 1-479).
T4 sequence: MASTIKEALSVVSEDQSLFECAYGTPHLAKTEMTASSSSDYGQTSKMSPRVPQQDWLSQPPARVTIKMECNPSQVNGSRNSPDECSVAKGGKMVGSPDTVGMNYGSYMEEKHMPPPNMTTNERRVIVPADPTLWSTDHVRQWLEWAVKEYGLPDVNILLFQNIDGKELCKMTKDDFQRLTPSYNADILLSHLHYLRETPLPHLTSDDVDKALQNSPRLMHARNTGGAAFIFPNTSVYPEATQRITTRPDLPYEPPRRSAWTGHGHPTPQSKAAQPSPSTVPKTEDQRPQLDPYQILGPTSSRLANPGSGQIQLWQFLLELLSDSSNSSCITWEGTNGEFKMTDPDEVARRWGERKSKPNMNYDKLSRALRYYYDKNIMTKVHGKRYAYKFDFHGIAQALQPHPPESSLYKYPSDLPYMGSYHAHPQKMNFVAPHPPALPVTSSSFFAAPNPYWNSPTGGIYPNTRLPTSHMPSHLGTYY
To be noted: protein: recombinant; tags: N-terminal GST; dsDNA, one strand shown. The gist of the method: as §1

For the next assay, the target named is ELF1 (Homo sapiens, UniProt P32519 1-619). To be noted: protein: recombinant; tags: N-terminal GST; dsDNA, one strand shown. The gist of the method:
as §1

Another assay concerns the target T5, EHF (Homo sapiens, UniProt Q9NZC4 1-300).
T5 sequence: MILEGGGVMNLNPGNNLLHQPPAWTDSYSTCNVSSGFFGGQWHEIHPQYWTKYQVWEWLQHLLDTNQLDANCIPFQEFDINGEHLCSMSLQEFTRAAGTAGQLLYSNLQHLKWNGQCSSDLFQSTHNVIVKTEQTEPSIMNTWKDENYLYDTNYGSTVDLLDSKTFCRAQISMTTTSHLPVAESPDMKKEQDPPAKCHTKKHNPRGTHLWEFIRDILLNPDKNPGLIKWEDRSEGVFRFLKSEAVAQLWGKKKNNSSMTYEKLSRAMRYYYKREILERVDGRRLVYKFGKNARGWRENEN
To be noted: protein: recombinant; tags: N-terminal GST; dsDNA, one strand shown. The gist of the method:
as §1

The target of a further assay is SPI1 (Homo sapiens, UniProt P17947 1-270). Particulars: protein: recombinant; tags: N-terminal GST; dsDNA, one strand shown. The gist of the method: as §1
A further assay concerns the target SPIB (Homo sapiens, UniProt Q01892 1-262). To be noted: protein: recombinant; tags: N-terminal GST; dsDNA, one strand shown. The gist of the method:
as §1

The target of another assay is T6, ELK3 (Homo sapiens, UniProt P41970 1-407).
T6 sequence: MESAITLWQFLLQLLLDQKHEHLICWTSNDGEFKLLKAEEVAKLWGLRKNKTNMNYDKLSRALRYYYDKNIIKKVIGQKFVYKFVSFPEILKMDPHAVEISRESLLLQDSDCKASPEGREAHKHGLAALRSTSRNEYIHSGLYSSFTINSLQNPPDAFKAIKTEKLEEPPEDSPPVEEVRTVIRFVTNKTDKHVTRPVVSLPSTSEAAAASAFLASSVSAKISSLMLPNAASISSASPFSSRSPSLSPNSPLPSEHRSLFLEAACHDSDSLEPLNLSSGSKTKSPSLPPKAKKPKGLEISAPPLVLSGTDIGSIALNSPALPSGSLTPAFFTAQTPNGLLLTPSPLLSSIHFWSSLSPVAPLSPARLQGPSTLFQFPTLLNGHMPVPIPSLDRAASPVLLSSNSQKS
To be noted: protein: recombinant; tags: N-terminal GST; dsDNA, one strand shown. The gist of the method:
as §1

For a further assay, the target named is T7, FEV (Homo sapiens, UniProt Q99581 1-238).
T7 sequence: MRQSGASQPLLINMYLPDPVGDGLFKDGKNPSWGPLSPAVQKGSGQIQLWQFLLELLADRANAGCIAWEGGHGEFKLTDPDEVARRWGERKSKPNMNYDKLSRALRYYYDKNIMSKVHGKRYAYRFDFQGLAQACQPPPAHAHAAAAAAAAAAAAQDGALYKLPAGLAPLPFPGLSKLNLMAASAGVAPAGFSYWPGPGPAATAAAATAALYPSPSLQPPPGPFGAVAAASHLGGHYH
Particulars: protein: recombinant; tags: N-terminal GST; dsDNA, one strand shown. The gist of the method: as §1

The target of another assay is ETV5 (Homo sapiens, UniProt P41161 1-510). Particulars: protein: recombinant; tags: N-terminal GST; dsDNA, one strand shown. The gist of the method: as §1
Sequence of ETV5 (P41161 whole entry): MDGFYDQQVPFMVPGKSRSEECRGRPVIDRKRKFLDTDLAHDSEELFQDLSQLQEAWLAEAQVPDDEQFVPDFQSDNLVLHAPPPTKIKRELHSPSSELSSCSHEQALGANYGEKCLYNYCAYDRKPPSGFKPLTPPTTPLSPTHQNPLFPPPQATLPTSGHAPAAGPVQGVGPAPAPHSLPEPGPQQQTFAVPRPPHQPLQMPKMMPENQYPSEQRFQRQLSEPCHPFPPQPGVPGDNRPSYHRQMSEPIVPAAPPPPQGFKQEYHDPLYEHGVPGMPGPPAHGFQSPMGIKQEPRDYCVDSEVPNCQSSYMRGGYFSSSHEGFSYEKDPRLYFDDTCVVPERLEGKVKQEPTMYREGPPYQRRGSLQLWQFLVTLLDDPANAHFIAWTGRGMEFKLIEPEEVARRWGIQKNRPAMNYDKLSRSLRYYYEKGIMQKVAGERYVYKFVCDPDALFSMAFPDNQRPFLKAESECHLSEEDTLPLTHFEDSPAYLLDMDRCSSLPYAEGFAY
Another assay concerns the target HSF1 (Homo sapiens, UniProt Q00613 1-529). To be noted: protein: recombinant; tags: N-terminal GST; chain copies: 3; dsDNA, one strand shown. The gist of the method: as §1
Another assay concerns the target ELF4 (Homo sapiens, UniProt Q99607 1-663). Particulars: protein: recombinant; tags: N-terminal GST; dsDNA, one strand shown. A digest of the protocol:
as §1

The target in another assay is T8, ELK4 (Homo sapiens, UniProt P28324-2 1-405).
T8 sequence: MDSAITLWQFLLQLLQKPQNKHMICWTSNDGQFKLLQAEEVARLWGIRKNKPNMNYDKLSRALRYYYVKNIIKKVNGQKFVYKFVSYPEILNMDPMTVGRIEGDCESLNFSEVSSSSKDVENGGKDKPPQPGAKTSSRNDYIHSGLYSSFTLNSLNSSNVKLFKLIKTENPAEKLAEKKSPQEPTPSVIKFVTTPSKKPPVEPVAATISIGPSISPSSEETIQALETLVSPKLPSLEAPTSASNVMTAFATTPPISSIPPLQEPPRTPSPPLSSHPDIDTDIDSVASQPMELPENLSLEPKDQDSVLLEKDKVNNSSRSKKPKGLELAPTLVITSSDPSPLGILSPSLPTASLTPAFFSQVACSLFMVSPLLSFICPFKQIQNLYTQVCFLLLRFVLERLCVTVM
To be noted: protein: recombinant; tags: N-terminal GST; dsDNA, one strand shown. A digest of the protocol: as §1

Another assay concerns the target T9, ETV2 (Homo sapiens, UniProt O00321 1-342).
T9 sequence: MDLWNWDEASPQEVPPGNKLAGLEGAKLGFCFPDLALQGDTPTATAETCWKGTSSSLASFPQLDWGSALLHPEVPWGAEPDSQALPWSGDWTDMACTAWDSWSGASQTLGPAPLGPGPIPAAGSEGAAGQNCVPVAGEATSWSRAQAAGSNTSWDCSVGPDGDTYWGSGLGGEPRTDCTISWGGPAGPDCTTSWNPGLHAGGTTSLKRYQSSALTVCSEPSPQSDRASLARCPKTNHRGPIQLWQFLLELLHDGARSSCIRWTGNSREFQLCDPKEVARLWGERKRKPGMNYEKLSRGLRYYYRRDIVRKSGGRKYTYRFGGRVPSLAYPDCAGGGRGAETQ
Particulars: protein: recombinant; tags: N-terminal GST; dsDNA, one strand shown. The gist of the method:
as §1

The target of another assay is T10, ELF3 (Homo sapiens, UniProt P78545 1-371).
T10 sequence: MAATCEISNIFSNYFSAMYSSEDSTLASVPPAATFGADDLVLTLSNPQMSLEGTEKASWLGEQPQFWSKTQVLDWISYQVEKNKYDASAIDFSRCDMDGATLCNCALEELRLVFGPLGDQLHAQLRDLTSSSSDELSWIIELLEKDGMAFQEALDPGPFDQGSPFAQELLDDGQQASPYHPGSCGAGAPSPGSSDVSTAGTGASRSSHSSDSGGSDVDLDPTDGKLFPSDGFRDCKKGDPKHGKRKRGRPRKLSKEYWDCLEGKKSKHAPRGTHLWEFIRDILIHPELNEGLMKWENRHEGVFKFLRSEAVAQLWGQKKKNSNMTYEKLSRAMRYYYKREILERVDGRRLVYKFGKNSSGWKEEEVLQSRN
To be noted: protein: recombinant; tags: N-terminal GST; dsDNA, one strand shown. The gist of the method:
as §1

The target of a further assay is CRX (Homo sapiens, UniProt O43186 1-299). Particulars: protein: recombinant; tags: N-terminal GST; dsDNA, one strand shown. A digest of the protocol: as §1
Sequence of CRX (O43186 whole entry): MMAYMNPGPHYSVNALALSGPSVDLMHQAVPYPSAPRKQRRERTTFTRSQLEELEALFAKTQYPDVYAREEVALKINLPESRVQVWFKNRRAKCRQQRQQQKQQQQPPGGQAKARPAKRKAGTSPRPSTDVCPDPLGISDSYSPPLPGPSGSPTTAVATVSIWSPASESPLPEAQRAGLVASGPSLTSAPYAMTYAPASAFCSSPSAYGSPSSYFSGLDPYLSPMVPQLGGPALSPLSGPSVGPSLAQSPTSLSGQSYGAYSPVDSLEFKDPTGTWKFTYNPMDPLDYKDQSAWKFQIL
In a further assay the target is ETV1 (Homo sapiens, UniProt P50549 1-477). Particulars: protein: recombinant; tags: N-terminal GST; dsDNA, one strand shown. A digest of the protocol:
as §1

Sequence of ELF4 (Q99607 whole entry): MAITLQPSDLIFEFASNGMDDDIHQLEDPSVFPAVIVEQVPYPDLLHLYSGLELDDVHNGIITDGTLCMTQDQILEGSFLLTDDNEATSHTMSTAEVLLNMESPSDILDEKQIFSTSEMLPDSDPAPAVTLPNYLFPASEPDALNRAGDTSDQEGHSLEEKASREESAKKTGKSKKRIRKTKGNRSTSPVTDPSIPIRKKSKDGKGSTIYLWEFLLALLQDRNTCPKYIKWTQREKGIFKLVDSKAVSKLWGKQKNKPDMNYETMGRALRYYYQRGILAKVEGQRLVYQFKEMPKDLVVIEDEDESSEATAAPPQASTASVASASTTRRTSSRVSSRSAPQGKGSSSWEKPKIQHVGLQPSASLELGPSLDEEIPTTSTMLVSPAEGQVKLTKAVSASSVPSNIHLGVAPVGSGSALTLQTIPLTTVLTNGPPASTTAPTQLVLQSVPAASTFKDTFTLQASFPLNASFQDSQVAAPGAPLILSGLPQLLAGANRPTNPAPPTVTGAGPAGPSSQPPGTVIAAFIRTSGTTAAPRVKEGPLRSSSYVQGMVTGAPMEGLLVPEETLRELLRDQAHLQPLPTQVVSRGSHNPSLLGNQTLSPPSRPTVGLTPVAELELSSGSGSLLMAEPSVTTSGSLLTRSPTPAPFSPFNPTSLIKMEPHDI
Sequence of ETV1 (P50549 whole entry): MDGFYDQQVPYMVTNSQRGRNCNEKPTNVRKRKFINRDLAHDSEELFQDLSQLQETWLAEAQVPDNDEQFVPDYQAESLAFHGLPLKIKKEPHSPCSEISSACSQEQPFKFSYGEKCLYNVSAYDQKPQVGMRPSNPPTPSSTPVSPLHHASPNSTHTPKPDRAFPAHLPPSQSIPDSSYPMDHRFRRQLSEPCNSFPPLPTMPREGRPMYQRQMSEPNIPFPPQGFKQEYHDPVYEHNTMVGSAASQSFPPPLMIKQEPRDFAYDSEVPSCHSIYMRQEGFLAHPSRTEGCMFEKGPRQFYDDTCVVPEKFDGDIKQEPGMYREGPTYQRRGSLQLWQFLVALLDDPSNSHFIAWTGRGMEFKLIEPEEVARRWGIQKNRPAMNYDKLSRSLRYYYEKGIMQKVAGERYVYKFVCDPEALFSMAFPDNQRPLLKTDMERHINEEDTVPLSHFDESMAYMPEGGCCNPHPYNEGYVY
Sequence of ELF1 (P32519 whole entry): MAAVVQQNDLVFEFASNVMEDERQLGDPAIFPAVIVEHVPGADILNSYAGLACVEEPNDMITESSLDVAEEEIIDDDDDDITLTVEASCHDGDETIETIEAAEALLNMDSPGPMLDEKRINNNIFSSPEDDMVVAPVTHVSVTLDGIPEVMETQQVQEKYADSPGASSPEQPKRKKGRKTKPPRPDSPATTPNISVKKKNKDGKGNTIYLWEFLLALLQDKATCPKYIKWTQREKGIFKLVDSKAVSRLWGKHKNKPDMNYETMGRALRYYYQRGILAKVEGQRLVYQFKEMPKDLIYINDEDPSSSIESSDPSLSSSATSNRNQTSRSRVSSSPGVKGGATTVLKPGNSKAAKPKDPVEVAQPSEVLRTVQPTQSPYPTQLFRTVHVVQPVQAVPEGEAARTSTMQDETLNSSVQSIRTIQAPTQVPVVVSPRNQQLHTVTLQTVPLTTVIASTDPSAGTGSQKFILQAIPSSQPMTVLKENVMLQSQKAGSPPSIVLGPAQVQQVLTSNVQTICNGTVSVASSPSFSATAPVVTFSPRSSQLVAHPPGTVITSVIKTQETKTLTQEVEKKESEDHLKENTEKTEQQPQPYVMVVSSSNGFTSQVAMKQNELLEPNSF
Sequence of SPIB (Q01892 whole entry): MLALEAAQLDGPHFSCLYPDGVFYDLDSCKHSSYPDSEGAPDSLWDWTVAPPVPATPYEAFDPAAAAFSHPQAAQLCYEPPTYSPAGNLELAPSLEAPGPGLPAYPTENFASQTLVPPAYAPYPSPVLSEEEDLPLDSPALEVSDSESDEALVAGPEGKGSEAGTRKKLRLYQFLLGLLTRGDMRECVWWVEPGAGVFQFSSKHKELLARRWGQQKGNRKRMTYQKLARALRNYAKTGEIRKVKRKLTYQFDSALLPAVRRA
Sequence of HSF1 (Q00613 whole entry): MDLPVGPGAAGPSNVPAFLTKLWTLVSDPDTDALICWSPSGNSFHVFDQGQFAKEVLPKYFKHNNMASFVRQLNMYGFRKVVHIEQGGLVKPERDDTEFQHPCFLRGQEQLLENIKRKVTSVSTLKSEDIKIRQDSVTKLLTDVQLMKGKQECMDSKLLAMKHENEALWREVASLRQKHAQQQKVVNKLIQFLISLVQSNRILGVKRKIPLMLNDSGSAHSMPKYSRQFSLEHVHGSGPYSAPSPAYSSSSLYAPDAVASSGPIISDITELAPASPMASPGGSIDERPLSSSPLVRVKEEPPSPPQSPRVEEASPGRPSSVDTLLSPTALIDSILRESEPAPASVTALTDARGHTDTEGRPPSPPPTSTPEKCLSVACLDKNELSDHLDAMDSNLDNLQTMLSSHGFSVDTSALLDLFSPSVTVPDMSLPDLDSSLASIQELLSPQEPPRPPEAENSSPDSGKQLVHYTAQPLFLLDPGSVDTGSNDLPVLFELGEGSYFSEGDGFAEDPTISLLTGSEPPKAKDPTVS

TAGTGT: the binding signal is 1.17 fold enrichment (6-mer frequency, TF over GST control) with FLI1; 1.16 fold enrichment (6-mer frequency, TF over GST control) with ELK1; 1.14 fold enrichment (6-mer frequency, TF over GST control) with GABPA; 1.02 fold enrichment (6-mer frequency, TF over GST control) with ERG; 1.14 fold enrichment (6-mer frequency, TF over GST control) with ELF1; 1.11 fold enrichment (6-mer frequency, TF over GST control) with EHF. Also, the binding signal in the assay with SPI1 was 1.12 fold enrichment (6-mer frequency, TF over GST control); with SPIB it was 1.14 fold enrichment (6-mer frequency, TF over GST control); with ELK3 it was 1.08 fold enrichment (6-mer frequency, TF over GST control); with FEV, 1.02 fold enrichment (6-mer frequency, TF over GST control); with ETV5 it was 1.12 fold enrichment (6-mer frequency, TF over GST control); with HSF1 it was 1.15 fold enrichment (6-mer frequency, TF over GST control). In addition, the binding signal was 1.11 fold enrichment (6-mer frequency, TF over GST control) with ELF4; 1.4 fold enrichment (6-mer frequency, TF over GST control) with ELK4; 1.06 fold enrichment (6-mer frequency, TF over GST control) with ETV2; 1.21 fold enrichment (6-mer frequency, TF over GST control) with ELF3; 1.29 fold enrichment (6-mer frequency, TF over GST control) with CRX; 1.21 fold enrichment (6-mer frequency, TF over GST control) with ETV1.

The record behind these values is PMC7862700, “An all-to-all approach to the identification of sequence-specific readers for epigenetic DNA modifications on cytosine”.
